# Data published in PubChem BioAssay.
# The list shows a part of the results. Activity calls are given as the source filed them.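 Rule for the calls, unless noted: active = mean inhibition of the triplicate above the hit cutoff set for the earlier primary screen (cut at about 25% in these data); inactive = the rest.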
# Target: Insulin-degrading enzyme (Homo sapiens) (UniProt P14735)
# Assay: cellular IDE Abeta-cleavage inhibition – fluorescence polarization, HEK cells, FAbetaB substrate, confirmation (AID 435028;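 active = mean inhibition across triplicate wells above the cutoff set by the earlier primary insulin-degrading enzyme screen, cut at about 16% in these data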;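 note: 0% = DMSO wells and 100% = 60 µM reference IDE inhibitor Ii1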)
# Details: at 5.59 µM, stronger effect = higher value
# Sequence of Insulin-degrading enzyme (Homo sapiens) (P14735 whole entry, looked up): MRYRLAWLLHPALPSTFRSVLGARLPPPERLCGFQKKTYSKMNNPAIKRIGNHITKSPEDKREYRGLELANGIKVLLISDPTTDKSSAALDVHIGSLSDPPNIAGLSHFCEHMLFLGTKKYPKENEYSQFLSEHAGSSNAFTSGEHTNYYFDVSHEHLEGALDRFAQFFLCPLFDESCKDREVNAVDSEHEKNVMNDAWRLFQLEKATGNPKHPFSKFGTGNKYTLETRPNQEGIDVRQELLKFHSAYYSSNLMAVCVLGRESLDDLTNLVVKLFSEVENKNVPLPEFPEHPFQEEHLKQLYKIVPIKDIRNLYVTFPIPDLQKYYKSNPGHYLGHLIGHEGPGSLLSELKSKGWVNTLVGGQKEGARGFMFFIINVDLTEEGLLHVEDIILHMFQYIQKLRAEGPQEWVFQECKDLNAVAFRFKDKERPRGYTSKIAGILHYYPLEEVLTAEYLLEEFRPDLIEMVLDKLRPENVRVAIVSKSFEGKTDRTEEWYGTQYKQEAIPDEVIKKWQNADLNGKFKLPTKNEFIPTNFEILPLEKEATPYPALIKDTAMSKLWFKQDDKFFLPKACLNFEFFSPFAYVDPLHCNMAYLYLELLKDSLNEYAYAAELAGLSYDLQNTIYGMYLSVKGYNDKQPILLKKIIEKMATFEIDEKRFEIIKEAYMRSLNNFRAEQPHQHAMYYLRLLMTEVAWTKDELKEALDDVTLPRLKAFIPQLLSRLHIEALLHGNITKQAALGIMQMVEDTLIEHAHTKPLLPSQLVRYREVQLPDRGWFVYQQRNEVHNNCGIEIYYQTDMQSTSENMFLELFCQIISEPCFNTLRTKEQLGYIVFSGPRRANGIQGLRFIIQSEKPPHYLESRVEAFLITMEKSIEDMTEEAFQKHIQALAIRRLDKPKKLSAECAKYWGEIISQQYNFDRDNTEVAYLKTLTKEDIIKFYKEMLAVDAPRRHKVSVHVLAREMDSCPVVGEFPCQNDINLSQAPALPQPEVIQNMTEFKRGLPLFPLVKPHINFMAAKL
row,Structure (SMILES),inhibition
1,Nc1c(C(=O)c2cccs2)sc2nsc(SCCN3CCCCC3)c12,54.9% (active)
2,O=C(/C=C(O)/C=C/c1ccc(O)cc1)/C=C/c1ccc(O)cc1,50% (active)
3,Cc1c(-c2cccc(Cl)c2)nc2ccccc2c1C(=O)OCC(=O)N(C)C1CCS(=O)(=O)C1 (configuration not stated),16.9% (active)
4,Cc1ccc2c(c1)c1ncnc(N3CCc4ccccc4C3)c1n2C,14% (inactive)
5,COc1cc(/C=C(\C#N)c2nc3c(s2)CC(C)CC3)ccc1O (configuration not stated),161% (active)
6,N#CC1=C(N)Oc2c(sc3ccccc23)C1c1ccco1 (configuration not stated),55.6% (active)
7,COc1ccc(N=C(C)c2sc3ccccc3c2O)cc1,56.1% (active)
8,N#C/C(=C\c1ccc(O)c(O)c1)C(=O)NCc1ccccc1,43.1% (active)
9,Fc1ccc2[nH]c3c(N4CCSCC4)ncnc3c2c1,7.91% (inactive)
10,COc1ccc(C(=O)Nc2nc(-c3ccc(S(=O)(=O)N4CCOCC4)cc3)cs2)cc1,3.32% (inactive)

# System: not listed separately
# Assay: HEK cell viability loss – luminescence, cytotoxicity control for IDE inhibitor project (AID 449730; in the data active = inhibition above about 22%;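 note: 0% = vehicle wells and 100% = reference cytotoxic drug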)
# Details: HEK293 cytotoxicity, ATP luminescence; at 5.59 µM; stronger effect = higher value
row,Structure (SMILES),inhibition
1,Nc1c(C(=O)c2cccs2)sc2nsc(SCCN3CCCCC3)c12,18.4% (inactive)
2,O=C(/C=C(O)/C=C/c1ccc(O)cc1)/C=C/c1ccc(O)cc1,7.11% (inactive)
3,Cc1c(-c2cccc(Cl)c2)nc2ccccc2c1C(=O)OCC(=O)N(C)C1CCS(=O)(=O)C1 (configuration not stated),14.1% (inactive)
4,Cc1ccc2c(c1)c1ncnc(N3CCc4ccccc4C3)c1n2C,7.19% (inactive)
5,COc1cc(/C=C(\C#N)c2nc3c(s2)CC(C)CC3)ccc1O (configuration not stated),11.3% (inactive)
6,N#CC1=C(N)Oc2c(sc3ccccc23)C1c1ccco1 (configuration not stated),39.4% (active)
7,COc1ccc(N=C(C)c2sc3ccccc3c2O)cc1,15.2% (inactive)
8,N#C/C(=C\c1ccc(O)c(O)c1)C(=O)NCc1ccccc1,6.24% (inactive)
9,Fc1ccc2[nH]c3c(N4CCSCC4)ncnc3c2c1,49.2% (active)
10,COc1ccc(C(=O)Nc2nc(-c3ccc(S(=O)(=O)N4CCOCC4)cc3)cs2)cc1,68.2% (active)

# Target: Platelet-activating factor acetylhydrolase (Homo sapiens) (UniProt Q13093)
# Assay: inhibition of plasma PAF acetylhydrolase – biochemical, fluorescence polarization, human, confirmation (AID 463230);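 note: 0% = enzyme with DMSO and 100% = wells lacking pPAFAH enzyme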
# Details: recombinant pPAFAH, FP-Rh probe fluorescence polarization; at 3.39 µM; stronger effect = higher value
# Sequence of Platelet-activating factor acetylhydrolase (Homo sapiens) (Q13093 whole entry, looked up): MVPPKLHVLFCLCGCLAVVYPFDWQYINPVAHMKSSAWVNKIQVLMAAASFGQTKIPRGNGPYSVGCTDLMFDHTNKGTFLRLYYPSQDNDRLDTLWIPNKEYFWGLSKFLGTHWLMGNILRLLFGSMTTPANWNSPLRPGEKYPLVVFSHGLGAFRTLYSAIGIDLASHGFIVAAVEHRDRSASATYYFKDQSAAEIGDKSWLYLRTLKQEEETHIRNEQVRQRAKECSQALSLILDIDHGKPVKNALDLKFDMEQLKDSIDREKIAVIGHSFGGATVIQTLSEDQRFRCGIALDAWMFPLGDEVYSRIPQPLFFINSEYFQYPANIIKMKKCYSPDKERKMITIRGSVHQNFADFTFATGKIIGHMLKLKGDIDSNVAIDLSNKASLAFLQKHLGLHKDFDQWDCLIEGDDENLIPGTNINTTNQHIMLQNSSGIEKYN
row,Structure (SMILES),inhibition
1,Cc1ccccc1-n1c(SCC(=O)Nc2cccc3ccccc23)nc(O)cc1=O,4.9% (inactive)
2,O=C(CCC1CCCCC1)Nc1cc(C(F)(F)F)ccc1N1CCOCC1,6.87% (inactive)
3,CCc1ccc(CN(C)C(=O)CCc2nnc(-c3ccc(-c4ccccc4)cc3)o2)nc1,11.8% (inactive)
4,CC1CCCCC1NC(=O)COC(=O)Cc1ccc(Cl)cc1 (configuration not stated),22.3% (inactive)
5,COc1cc(C2CC(=O)N3CN(Cc4ccccc4)CSC3=C2C#N)ccc1OCc1ccccc1 (configuration not stated),14.2% (inactive)
6,Oc1ccc(N=Nc2nccs2)c(O)c1,5.09% (inactive)
7,O=C(O)C(c1ccccc1)N1C(=O)/C(=C\c2ccc(-c3cccc(Cl)c3)o2)SC1=S (configuration not stated),55.4% (active)
8,CC1(OC(=O)C2CCCC2)C(=O)C=C2C=C(c3ccc(C#N)cc3)OC=C2C1=O (configuration not stated),53.2% (active)
9,COc1ccc(C(=O)NC(=S)Nc2ccccc2N2CCN(S(C)(=O)=O)CC2)cc1OC,-1.51% (inactive)
10,CCOc1ccc(NS(=O)(=O)c2ccc(C(=O)NCC(c3ccccc3OC)N3CCCC3)cc2)cc1 (configuration not stated),45.4% (active)
11,Cc1ccc(/C=N/NC(=O)c2cc3ccccc3cc2O)o1,9.89% (inactive)
12,Cc1cc(C(=O)CSc2nc(N)cc(=O)[nH]2)c(C)n1CCc1ccc(Cl)cc1,74.3% (active)
13,O=C(Nc1nc(-c2ccco2)c(-c2ccco2)s1)c1ccco1,17.3% (inactive)
14,COC(=O)c1ccc(C(NC(=O)OCc2ccccc2)/C(C)=C/[C@@H](C)C(=O)NCc2ccc(OC)c(OC)c2)cc1 (some centres not stated),36% (active)
15,Cc1ccc(-c2noc(CSc3nnc(-c4ccncc4)n3-c3ccc(F)cc3)n2)cc1,1.52% (inactive)
16,COCC(C)NC(=O)c1ccc(-n2nc(C(F)(F)F)cc2-c2cccs2)cc1 (configuration not stated),23.6% (inactive)
17,Cc1cc(C(=O)CSc2nc(N)cc(=O)[nH]2)c(C)n1-c1cccc(F)c1,51.8% (active)
18,COc1cccc(CNC(=O)CCC2CCCN(C(=O)c3ccc(F)c(Cl)c3)C2)c1 (configuration not stated),17.2% (inactive)
19,COc1cccc(/C=N/NC(=O)c2[nH]nc3c2CCc2ccccc2-3)c1O,38.9% (active)
20,O=C(N/N=C/c1cccnc1)c1cc2ccccc2cc1O,5.94% (inactive)
21,CCCCC(=O)Nc1ccc2c(c1)C(=O)NC2=O,4.81% (inactive)
22,Cc1ccc(S(=O)(=O)NCc2csc(C)n2)c(C)c1,2.33% (inactive)
